Measured values published in PubChem BioAssay AID1159580 (chemical genetic matrix, 2015).
The whole screen tested about 5,500 compounds, of which about 2,000 (36%) were called active. Roughly 18% stayed inconclusive and do not appear here. No stated cut-off is given here; in the data, active means normalized growth mostly below about 0.91 (no sharp cut-off); inconclusive means no clear call, values can overlap the other calls; inactive means mostly above about 0.92. The list shows a part of the results.

Test: chemical genetic growth profiling, strain panel (AID 1159580);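 further: tested at 20 µM; growth read once vehicle control cultures reached saturation at 30 °C; 1 = growth at the plate median or of vehicle wells; lower values mean less growth of the strain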
Conditions: growth OD
[1] = S. cerevisiae deletion strains, locus YAL013W, strain DEP1, active compounds read low
[2] = S. cerevisiae deletion strains, locus YBR229C, strain ROT2, active compounds read low
[3] = S. cerevisiae deletion strains, locus YCL061C, strain MRC1, active compounds read low
[4] = S. cerevisiae deletion strains, locus YDL101C, strain DUN1, active compounds read low
[5] = S. cerevisiae deletion strains, locus YDR150W, strain NUM1, active compounds read low
[6] = S. cerevisiae deletion strains, locus YEL061C, strain CIN8, active compounds read low
[7] = S. cerevisiae deletion strains, locus YGR078C, strain PAC10, active compounds read low
[8] = S. cerevisiae deletion strains, locus YHR030C, strain SLT2, active compounds read low
[9] = S. cerevisiae deletion strains, locus YHR087W, strain rtc3, active compounds read low
[10] = S. cerevisiae deletion strains, locus YJL187C, strain SWE1, active compounds read low
[11] = S. cerevisiae deletion strains, locus YJR043C, strain POL32, active compounds read low
[12] = S. cerevisiae deletion strains, locus YJR075W, strain HOC1, active compounds read low
[13] = S. cerevisiae deletion strains, locus YLR039C, strain RIC1, active compounds read low
[14] = S. cerevisiae deletion strains, locus YLR058C, strain SHM2 (second series), active compounds read low
[15] = S. cerevisiae deletion strains, locus YLR085C, strain ARP6, active compounds read low
[16] = S. cerevisiae deletion strains, locus YLR262C, strain YPT6, active compounds read low
[17] = S. cerevisiae deletion strains, locus YML094W, strain GIM5, active compounds read low
[18] = S. cerevisiae deletion strains, locus YMR219W, strain ESC1, active compounds read low
[19] = S. cerevisiae deletion strains, locus YMR263W, strain SAP30, active compounds read low
[20] = S. cerevisiae deletion strains, locus YNL153C, strain GIM3, active compounds read low
[21] = S. cerevisiae deletion strains, locus YNL298W, strain CLA4 (second series), active compounds read low
[22] = S. cerevisiae deletion strains, locus YNL322C, strain KRE1, active compounds read low
[23] = S. cerevisiae deletion strains, locus YNR030W, strain Alg12, active compounds read low
[24] = S. cerevisiae deletion strains, locus YPL055C, strain LGE1, active compounds read low
[25] = S. cerevisiae deletion strains, locus YPL241C, strain CIN2, active compounds read low
[26] = S. cerevisiae deletion strains, locus YPR135W, strain CTF4, active compounds read low
[27] = S. cerevisiae strains, strain wild type, active compounds read low

Measured: normalized growth

Cc1cc(=O)n2c(-c3ccc(Cl)cc3)csc2n1
active: [17] 0.864
inactive: [1] 0.975 | [2] 0.954 | [3] 0.951 | [4] 0.936 | [5] 0.976 | [6] 0.931 | [7] 0.96 | [8] 0.712 | [9] 0.927 | [10] 0.965 | [11] 0.982 | [12] 0.956 | [13] 0.892 | [14] 0.956 | [15] 0.826 | [16] 0.916 | [18] 0.96 | [19] 0.987 | S. cerevisiae deletion strains, locus YNL128W, strain TEP1, active compounds read low 0.972 | [20] 0.973 | [21] 0.947 | [22] 0.976 | [23] 0.943 | [24] 0.963 | [25] 0.941 | [26] 0.764 | [27] 0.96

Cc1cc(C)c2c(-n3cccc3)c(C(=O)c3ccc(Cl)cc3)sc2n1
inactive: [1] 0.996 | [2] 1.01 | [3] 1 | [4] 0.979 | [5] 0.9 | [6] 1 | [7] 1.01 | S. cerevisiae deletion strains, locus YGR229C, strain SMI1, active compounds read low 0.99 | [8] 0.884 | [9] 0.98 | [10] 1.01 | [11] 1.01 | [12] 0.987 | [13] 0.903 | [14] 1.01 | [15] 0.961 | [16] 0.95 | [17] 0.935 | [18] 1.01 | [19] 0.997 | S. cerevisiae deletion strains, locus YMR307W, strain GAS1, active compounds read low 0.891 | [20] 0.984 | [21] 0.984 | [22] 0.997 | [23] 0.95 | [24] 0.957 | [25] 1 | [26] 0.893 | [27] 0.986
